The values that follow come from PMC5540273 (PLoS ONE, 2017).

What all share (settings): concentration: 1 μM, replicates: in singlicate; n = 1
Assay [1] deals with JAK1(JH2domain-pseudokinase).
Assay [2] concerns JAK2(JH1domain-catalytic).
Assay [3] deals with JAK3(JH1domain-catalytic).
For assay [4], the system named is T1, JNK1.
T1 construct: gene MAPK8

For assay [5], the system named is T2, JNK2.
T2 construct: gene MAPK9

For assay [6], the system named is T3, JNK3.
T3 construct: gene MAPK10

The subject of assay [7] is KIT-autoinhibited.
The test system of assay [8] is KIT.
The test system of assay [9] is LATS1.
Assay [10] concerns LATS2.
For assay [11], the system named is LCK.
Assay [12] relates to LIMK1.
Assay [13] has as its system LIMK2.
The test system of assay [14] is T4, LKB1.
T4 construct: gene STK11

For assay [15], the system named is T5, LOK.
T5 construct: gene STK10

The test system of assay [16] is LRRK2.
The subject of assay [17] is LTK.
The subject of assay [18] is LYN.
The subject of assay [19] is T6, LZK.
T6 construct: gene MAP3K13

Assay [20] deals with MAK.
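Further: KINOMEscan kinase panel screen.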

For `CCOc1nccc(-c2c(-c3ccc(F)cc3)ncn2C2CCNCC2)n1` [SB-249175], the “%Inh” value in assay [1] came to 0%; in assay [2], 26%; in [3], 26%; in [4], 58%; in assay [5], 89%; in assay [6] it was 90.2%. For the same compound, the “%Inh” value came to 8% in assay [7]; 17% in assay [8]; 0% in assay [9]; 29% in [10]; 82% in assay [11]; 3% in assay [12]. In addition, the “%Inh” value in assay [13] was found to be 11%; in [14], 30%; in [15] it was 0%; in [16], 0%; in assay [17], 4%; in assay [18], 12%. The “%Inh” value in [19] stood at 3%; in assay [20], 1%.

With `Cc1ccc(-c2ccc3occ(-c4ccc(S(C)=O)cc4)c3c2)nn1` (stereo not shown), the “%Inh” value in [1], in [2], in assay [3], in assay [4], in assay [5] and in assay [6] was 0% each time. The “%Inh” value in [7] amounted to 0%; in assay [8] it was 0%; in assay [9], 13%; in assay [10], 0%; in [11], 0%; in assay [12] it was 0%. In addition, the “%Inh” value in assay [13] turned out to be 0%; in assay [14], 0%; in [15], 0%; in assay [16] it was 0%; in [17], 0%; in assay [18], 1%. The “%Inh” value in [19] is recorded as 1%; in assay [20] it was 0%.

In the case of `Cc1ccc(O)cc1Nc1ccnc2ccc(C(C)(C)C)cc12` [GW856805], the “%Inh” value was determined as 20% in assay [1]; 64% in assay [2]; 0% in [3]; 43% in [4]; 29% in assay [5]; 15% in [6]. The “%Inh” value in [7] is reported as 22%; in [8], 96.9%; in assay [9] it was 0%; in [10], 0%; in assay [11], 98.6%; in assay [12], 0%. In addition, the “%Inh” value in [13] is 0%; in [14], 33%; in assay [15], 16%; in assay [16], 67%; in assay [17], 11%; in assay [18], 69%. The “%Inh” value in assay [19] came to 0%; in assay [20], 23%.

Take `CNc1nccc(-c2ccc3c(N)n[nH]c3c2)n1` [GSK2206003]: the “%Inh” value in assay [1] stood at 57%; in [2], 47%; in [3], 15%; in assay [4], 46%; in assay [5], 36%; in assay [6], 29%. The “%Inh” value came to 0% in assay [7]; 57% in assay [8]; 0% in assay [9]; 17% in assay [10]; 19% in [11]; 0% in [12]. Also, the “%Inh” value in assay [13] is 0%; in assay [14], 5%; in [15] it was 23%; in assay [16], 1%; in assay [17] it was 27%; in [18], 0%. In addition, the “%Inh” value in [19] came out at 0%; in assay [20], 29%.

For the compound `Cc1ccc(NC(=O)c2cccc(N3CCCCC3)c2)cc1-c1ccc(C(=O)NCC2CC2)cc1` [GSK1917008], the “%Inh” value in assay [1] was 19%; in assay [2] it was 15%; in assay [3] it was 0%; in assay [4] it was 22%; in [5], 30%; in [6], 10%. Also, the “%Inh” value in assay [7] was 6%; in assay [8], 79%; in assay [9] it was 0%; in assay [10], 16%; in assay [11] it was 38%; in [12], 8%. Moreover, the “%Inh” value in assay [13] is 100%; in assay [14], 0%; in assay [15] it was 32%; in assay [16], 22%; in [17] it was 7%; in assay [18] it was 0%. The “%Inh” value in assay [19] was determined as 0%; in assay [20] it was 24%.

For the compound `CN(c1ccc(NC(=O)Nc2cccc(Cl)c2)cc1)c1ccnc(N)n1.Cl` [GW830707], the “%Inh” value in assay [1] was 0%; in [2], 27%; in [3], 0%; in assay [4], 0%; in [5], 0%; in [6] it was 0%. The “%Inh” value in assay [7] came out at 45%; in assay [8] it was 100%; in [9], 18%; in assay [10], 0%; in assay [11], 7%; in [12], 0%. Further, the “%Inh” value in [13] is 0%; in assay [14], 20%; in assay [15], 97.8%; in assay [16], 66%; in assay [17], 12%; in assay [18], 0%. In addition, the “%Inh” value in [19] is on record as 0%; in assay [20], 11%.

For `O=C(Nc1n[nH]c2nc(-c3ccccc3O)ccc12)C1CC1` [SB-711880], the “%Inh” value in assay [1] came to 0%; in assay [2], 0%; in [3] it was 0%; in [4], 38%; in assay [5], 31%; in [6], 24%. The “%Inh” value in assay [7] is 32%; in [8], 0%; in [9], 0%; in assay [10] it was 0%; in assay [11], 37%; in [12], 0%. Further, the “%Inh” value in assay [13] stood at 0%; in assay [14], 22%; in [15], 77%; in assay [16], 0%; in assay [17], 0%; in assay [18], 0%. The “%Inh” value in [19] is reported as 20%; in assay [20] it was 16%.

Consider `COc1ccc(C2=C(Nc3cccc(O)c3)C(=O)NC2=O)cc1` [SB-390766], for which the “%Inh” value in assay [1] was found to be 0%; in [2] it was 13%; in assay [3], 0%; in [4], 21%; in assay [5] it was 16%; in assay [6] it was 1%. For the same compound, the “%Inh” value came to 2% in [7]; 14% in [8]; 0% in [9]; 0% in [10]; 0% in [11]; 0% in assay [12]. Moreover, the “%Inh” value turned out to be 10% in assay [13]; 0% in [14]; 0% in [15]; 5% in [16]; 30% in [17]; 52% in assay [18]. Further, the “%Inh” value worked out at 6% in assay [19] and 0% in [20].
